The nature of assay [1]: Cell Viability - LYMP2-006 (AID 978). Further: on the % scale 0 is the no-effect control and ±100 the full control effect; nearly all actives have a fitted effect of over 60% in size. A digest of the protocol: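 Human lymphoblastoid cells, 2500 per well, were preincubated 5 hr at 37 C, then exposed to compounds for 24 hr at 37 C in complete medium. Viability was read as intracellular ATP by CellTiter-Glo luminescence; AC50 from Hill-equation fits of qHTS concentration-response data.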
Assay [2] is described as follows: Cell Viability - LYMP2-007 (AID 979).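 Further: cells exposed to compound for 24 h before reading; 0% = DMSO only and the negative end = 92 µM tetraoctylammonium bromide; nearly all actives have a fitted effect of over 60% in size.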 Summed up: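 Human lymphoblastoid LYMP2-007 cells (2500/well) preincubated 5 h at 37 C, then treated 24 h at 37 C in complete medium. Viability by CellTiter-Glo ATP luminescence after 30 min at room temperature; AC50 from Hill fits.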
The nature of assay [3]: Cell Viability - LYMP2-008 (AID 980). Further: on the % scale 0 is the no-effect control and ±100 the full control effect; nearly all actives have a fitted effect of over 60% in size. Summed up: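 LYMP2-008 lymphoblastoid cells (2500/well) plated 5 h, then treated 24 h at 37 C in complete medium. Viability read as intracellular ATP by CellTiter-Glo luminescence after 30 min at room temperature; AC50 from Hill fits.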
Assay [4] is described as follows: Cell Viability - LYMP2-012 (AID 982).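 Further: cellular ATP by luciferase luminescence where a drop means cytotoxicity; cells exposed to compound for one day before reading; 0% = DMSO only and full loss = 92 µM tetraoctylammonium bromide; nearly all actives have a fitted effect of over 55% in size.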
Assay [5] is described as follows: Cell Viability - LYMP2-014 (AID 983).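 Further: plate controls were DMSO only for no effect and 92 µM tetraoctylammonium bromide for full effect; nearly all actives have a fitted effect of over 50% in size.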 A digest of the protocol:
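LYMP2-014 human lymphoblastoid cells, 2500/well, treated 24 h at 37 C in complete medium; viability by CellTiter-Glo ATP luminescence after 30 min at room temperature. AC50 from Hill fits of qHTS concentration-response; tetraoctylammonium bromide positive control.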

A short description of assay [6]: Cell Viability - LYMP2-016 (AID 984). Further: on the % scale 0 is the no-effect control and ±100 the full control effect; nearly all actives have a fitted effect of over 55% in size. Summed up: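 Human lymphoblastoid cells (LYMP2-016), 2500/well in complete medium, preincubated 5 hr at 37 C, then compound-treated 24 hr at 37 C. Intracellular ATP read by CellTiter-Glo luminescence after 30 min at room temperature; AC50 from Hill-equation concentration-response fits.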
The nature of assay [7]: Cell Viability - LYMP2-018 (AID 985).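 Further: compound exposure lasted 24 hr at 37 °C; plate controls were DMSO only for no effect and tetraoctylammonium bromide at 92 µM for full effect; nearly all actives have a fitted effect of over 50% in size.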 Summed up:
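Human lymphoblastoid LYMP2-018 cells, 2500/well, settled 5 hr at 37 C then exposed to compound 24 hr at 37 C; intracellular ATP measured by CellTiter-Glo luminescence. AC50 from Hill-equation concentration-response fits.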

Assay [8] can be described thus: Cell Viability - LYMP2-020 (AID 986).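 Further: plate controls were DMSO only for no effect and tetraoctylammonium bromide at 92 µM for full effect; nearly all actives have a fitted effect of over 55% in size.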 Summed up: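 Human lymphoblastoid LYMP2-020 cells (2500/well) preincubated 5 h at 37 C, then treated 24 h at 37 C. Viability measured as intracellular ATP by CellTiter-Glo luminescence after 30 min at room temperature; AC50 from Hill fits.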
A short description of assay [9]: Cell Viability - LYMP2-022 (AID 987).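 Further: 0% = DMSO alone and full effect = tetraoctylammonium bromide at 92 µM; nearly all actives have a fitted effect of over 55% in size.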 A digest of the protocol:
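LYMP2-022 lymphoblastoid cells (2500/well, complete medium) were treated with compounds for 24 hours at 37 C; intracellular ATP was then read by CellTiter-Glo luminescence after 30 min at room temperature. AC50 values were derived from Hill-equation fits.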

Assay [10] is described as follows: Cell Viability - LYMP2-024 (AID 988).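 Further: plate controls were DMSO only for no effect and 92 µM tetraoctylammonium bromide for full effect; nearly all actives have a fitted effect of over 60% in size.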 Summed up:
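Human lymphoblastoid LYMP2-024 cells (2500/well) rested 5 hr, then treated with compound for 24 hr at 37 C in complete medium. Viability was measured as intracellular ATP by CellTiter-Glo luminescence. AC50 values came from Hill-equation fits.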

Assay [11] can be described thus: Cell Viability - LYMP2-026 (AID 989). Further: on the % scale 0 is the no-effect control and ±100 the full control effect; nearly all actives have a fitted effect of over 50% in size. A digest of the protocol: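 Human lymphoblastoid LYMP2-026 cells, 2500/well, exposed to compound 24 h at 37 C in complete medium. Viability as intracellular ATP by CellTiter-Glo luminescence; AC50 from Hill fits of qHTS concentration-response.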
Assay [12] addresses Alpha-galactosidase A (Homo sapiens) (UniProt P06280). The experiment in a line: Counterscreen for Glucocerebrosidase Inhibitors: qHTS Assay for Human alpha-Galactosidase at pH 4.5 (AID 992). Further: 0% is about no effect. Summed up:
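Read-out is 4-methylumbelliferone fluorescence (365 nm excitation, 440 nm emission) after a pH 10 NaOH/glycine stop. Reactions held 2 nM enzyme and 80 uM substrate at pH 4.5 for 20 min at room temperature.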

Assay [13] is described as follows: Cell Viability - LYMP1-002 - Assay at 24 hr (AID 993). Further: on the % scale 0 is the no-effect control and ±100 the full control effect. Summed up: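 Human lymphoblastoid LYMP1-002 cells (2500/well) treated 24 h at 37 °C; viability as intracellular ATP by CellTiter-Glo luminescence. Tetraoctylammonium bromide as positive control; AC50 from Hill-equation fits of qHTS concentration-response.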
The nature of assay [14]: Cell Viability - LYMP1-002 - Assay at 40 hr (AID 994). A digest of the protocol: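 LYMP1-002 human lymphoblastoid cells (2500/well, complete medium) were treated with compounds for 40 hr at 37 C. Intracellular ATP was measured by CellTiter-Glo luminescence, and AC50 values came from Hill-equation fits of concentration-response data; tetraoctylammonium bromide was the positive control.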

Assay [15] can be described thus: qHTS Assay for Lipid Storage Modulators (AID 1519; calls by dose curve; on activity change, negative = inhibition: on the % scale 0 is the no-effect control and ±100 the full control effect). The following applies: Drosophila S3 cells, BODIPY lipid droplet/cell ratio, laser cytometry, cells loaded with oleic acid. Summed up:
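Cells seeded at 5,000 per well were treated with compounds over a concentration series and loaded with oleic acid (400 uM, as added). Lipid droplet fluorescence (488 nm excitation, 500-530 nm channel) was read by laser-scanning cytometry and normalized to 20 uM Triacsin C.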
In general terms: Quantitative high-throughput screening tests each substance at several concentrations.

The nature of assay [16]: Counterscreen for APE1 Inhibitors: Fluorescent Dye Displacement Validation Assay (AID 1707).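 Further: plate controls were ThO with dsDNA and no compound for no effect and ThO without dsDNA for full effect.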 A digest of the protocol: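 ThO 250 nM + dsDNA 50 nM (THF abasic site, 5'-TAMRA), Tris-HCl pH7.5/50mM NaCl/2 mM MgCl2/0.01% Tween-20; compounds pin-transferred; ex 480/em 540 nm endpoint. Neutral = no compound; no-DNA ThO wells = negative control.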
Assay [17] deals with Endonuclease 4 (Escherichia coli (strain K12)) (UniProt P0A6C1). Kind of assay: Counterscreen for APE1 Inhibitors: qHTS Validation Assay for Inhibitors of Endonuclease IV (AID 1708). Further: on the % scale 0 is the no-effect control and ±100 the full control effect. Summed up: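 qHTS concentration-response format; LOPAC1280 tested under APE1-screen conditions. 2 nM enzyme, 15 min compound preincubation at RT, then 50 nM TAMRA/BHQ-2 abasic substrate; kinetic fluorescence read, three reads at 60 s intervals.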
(The purpose of a counterscreen is to sort out artefacts and off-target activity.)

Assay [18] addresses alpha-glucosidase (Oryza sativa, rice) (UniProt Q653V4). Kind of assay: Counterscreen for Glucocerebrosidase Inhibitors: qHTS Assay for Rice alpha-Glucosidase at pH 5.0 (AID 997).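 Further: 0% = full activity with enzyme and -100% = basal without enzyme.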 Summed up: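 Rice alpha-glucosidase (4 nM final) with 400 uM 4-methylumbelliferyl-alpha-D-glucopyranoside in citrate buffer pH 5.0, 20 min at room temperature, stopped at pH 10; fluorescence 365/440 nm, compounds 0.7 nM–77 uM, AC50 from Hill fits.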

The target in assay [19] is DNA repair nuclease/redox regulator APEX1 (Homo sapiens) (UniProt P27695). Kind of assay: qHTS Validation Assay for Inhibitors of the Human Apurinic/apyrimidinic Endonuclease 1 (APE1) (AID 1705; further: potency means the concentration at half of the fitted maximal effect;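 on activity change, negative = inhibition: TAMRA fluorescence gain over two minutes as APE1 cuts a quenched THF abasic duplex; on the % scale 0 is the no-effect control and ±100 the full control effect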). Summed up: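 Human APE1 was preincubated with compound for 15 min at room temperature, then 50 nM (final) THF-abasic double-stranded DNA substrate bearing 5'-TAMRA and 3'-BHQ-2 was added. Incision-driven fluorescence rise (ex 525/em 598 nm) was read kinetically.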
Chain of DNA repair nuclease/redox regulator APEX1 (Homo sapiens) (P27695 whole entry, looked up): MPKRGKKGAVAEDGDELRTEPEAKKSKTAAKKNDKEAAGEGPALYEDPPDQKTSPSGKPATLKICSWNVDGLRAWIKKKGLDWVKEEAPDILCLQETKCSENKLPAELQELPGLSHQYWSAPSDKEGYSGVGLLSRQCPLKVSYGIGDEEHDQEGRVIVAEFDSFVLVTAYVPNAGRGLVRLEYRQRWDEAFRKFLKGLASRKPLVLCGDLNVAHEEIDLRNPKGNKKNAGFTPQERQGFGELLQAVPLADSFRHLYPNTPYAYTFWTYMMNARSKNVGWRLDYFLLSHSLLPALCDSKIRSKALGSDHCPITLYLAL

[20] abbreviates: measured here: cell count channel max response.
[21] abbreviates: measured here: lipid channel max response.

Several values for one entry are separate records, joined by “and”; a condition that tells them apart may be missing. Equal values may be shown once. Results filed as inconclusive are left out. Activity calls are given as the source filed them. Unless noted, the call rests on the fitted dose curve; in most records, active means well fitted curve in the direction sought with a large enough effect; inconclusive means small, poorly fitted or top-dose-only effect, or another doubt; inactive means no such curve, though single readings can be large; an effect the other way counts as inactive or inconclusive.

Chain of Alpha-galactosidase A (Homo sapiens) (P06280 whole entry, looked up): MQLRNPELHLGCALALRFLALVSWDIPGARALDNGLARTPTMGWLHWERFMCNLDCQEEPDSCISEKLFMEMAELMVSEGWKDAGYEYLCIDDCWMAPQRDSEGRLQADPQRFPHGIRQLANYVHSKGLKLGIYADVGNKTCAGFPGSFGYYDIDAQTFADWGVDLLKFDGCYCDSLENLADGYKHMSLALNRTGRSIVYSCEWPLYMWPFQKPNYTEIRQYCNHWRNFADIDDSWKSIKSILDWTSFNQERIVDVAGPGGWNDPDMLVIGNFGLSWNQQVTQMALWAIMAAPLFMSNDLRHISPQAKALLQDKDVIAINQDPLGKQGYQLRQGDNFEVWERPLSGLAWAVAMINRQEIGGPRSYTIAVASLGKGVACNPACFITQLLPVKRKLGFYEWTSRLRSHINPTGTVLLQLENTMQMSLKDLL

As for `COc1ccc2c(c1)c(CC(=O)O)c(C)n2C(=O)c1ccc(Cl)cc1`, the result in [1], in assay [2], in assay [3], in [4], in [5] and in assay [6] was inactive. For the same compound, the call in assay [7], in [8], in [9], in assay [10], in [11] and in assay [12] was inactive. Moreover, the compound was called inactive in assay [13]. The Potency result in [14], in [16] and in assay [17] was “inactive” in each case. The activity change, negative = inhibition in assay [15] (at 25.7 µM (top of the series)) is 0.248% (inactive); in assay [15] (at 57.5 µM (top of the series)), 13.5% (inactive). Moreover, the max response is 4.07% and 38% in assay [15] (setting [20]); -0.937% and 62.5% in [15] (setting [21]).
Consider `CN(C)CCC=C1c2ccccc2C=Cc2ccccc21`, for which the compound was called inactive in assay [12] and in [18]. Further, the activity change, negative = inhibition in assay [15] (at 25.7 µM (top of the series)) is -1.76% (inactive); in [15] (at 57.5 µM (top of the series)), 0.751% (inactive). The max response in assay [15] (setting [20]) was -6.8% and 1.02%; in assay [15] (setting [21]), -7.37% and 4.03%. The Potency in [19] was 4.47 µM (active).
For the compound `CC12CC3CC(C)(C1)CC(N)(C3)C2`, the activity change, negative = inhibition in [15] (at 57.5 µM (top of the series)) is 7.67% (inactive) and 1.43% (inactive). For the same compound, the max response in assay [15] (setting [20]) is 15.3% and 15.6%; in [15] (setting [21]), 26.5% and 20.5%. Also, the Potency result in assay [19] and in [17] was “inactive” each time.
With `Nc1nc2c(ncn2COC(CO)CO)c(=O)[nH]1`, the outcome in [12] was inactive. Further, the activity change, negative = inhibition is -0.899% (inactive) in assay [15] (at 25.7 µM (top of the series)) and -0.373% (inactive) in assay [15] (at 57.5 µM (top of the series)). The max response in assay [15] (setting [20]) is 0.439% and 44.9%; in [15] (setting [21]), 0.456% and 46.2%. Also, in assay [16], the Potency entry was “inactive”.
For `Nc1c2c(nc3ccccc13)CCCC2`, the compound was called inactive in assay [1], in assay [2], in assay [3], in [4], in assay [5] and in assay [6]. Further, the result in assay [7], in assay [8], in assay [9], in assay [10], in assay [11] and in assay [12] was inactive. Further, the outcome in assay [13] was inactive. In addition, the Potency entry in assay [14], in [19] and in assay [17] was “inactive” throughout. In addition, the activity change, negative = inhibition was 0.95% (inactive) in [15] (at 25.7 µM (top of the series)) and 2.49% (inactive) in [15] (at 57.5 µM (top of the series)). For the same compound, the max response in assay [15] (setting [20]) is -0.801% and 25.5%; in assay [15] (setting [21]) it was -0.834% and 27.2%.
